Rpn11 block = inhibitors of human proteasome Rpn11; O00487; human 26S proteasome, Ub4-pepOG fluorescence polarization; 20S core pre-blocked with epoxomicin; inhibition, % at 20 µM; actives 0.59% (n = 360,000); AID 588493;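 active = inhibition at 20 µM, scaled to each plate's controls, above about 33%, limit read from the data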
IDE cell inh = cellular human IDE inhibition; P14735; HEK cells, FAbetaB cleavage, fluorescence polarization; inhibition, % at 5.59 µM; actives 0.41% (n = 320,000);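 active = percent inhibition above the average of all tested compounds plus 3 SD, set per screening campaign, cut at about 16% in these data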;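 note: IDE supplied by intact live HEK cells; FP after avidin binding of uncleaved biotin substrate so inhibition keeps polarization high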
Rin1 Abl inh = human Rin1-Abl interaction inhibition; TR-FRET Rin1/Abl binding, biochemical; inhibition, % at 7.35 µM; actives 0.4% (n = 360,000); AID 588664; in the data active = inhibition above about 5%, passing the limit was not always enough
Calb FLC = affects C. albicans growth with fluconazole; C. albicans CaCi-2 (fluconazole-resistant clinical isolate) + fluconazole, Alamar Blue growth, 48 h; growth inhibition, % (test concentration not listed); actives 0.57% (n = 300,000);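 active = growth inhibition above about 58% in most replicates, limit read from the data, passing the limit was not always enough; inconclusive = exactly half the replicates above a set limit; inactive = most replicates below a set limit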;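 note: all wells also contain fluconazole at 8 µg/ml as a sub-toxic cotreatment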
TPT1 inhibitor = C. albicans TPT1 enzyme inhibition | recombinant caTPT1, FP RNA substrate dephosphorylation | inhibition, % at 5 µM | actives 0.81% (n = 300,000) | AID 1962;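 active = inhibition above the mean of all tested compounds plus 3 SD, set per screening campaign, cut at about 24% in these data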
IDE act = boosts human insulin-degrading enzyme activity in HEK cells; AID 493087; activation, % at 5.96 µM; FAbeta-B cleavage, fluorescence polarization; 0% vehicle, 100% cell-free pure enzyme wells; actives 0.073% (n = 340,000);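 active = activation above the mean of all tested compounds plus 3 SD, set per screening campaign, cut at about 17% in these data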
Of the large screens only hits and unclear results are named; the others gave an inactive call. In the library only some 2.3% were active in any assay of this set; here they are far more common.

CCCc1ccc(C(=O)NNc2cccc(C)c2)cc1	Calb FLC 97
O=C(Cc1ccccc1)Nc1nonc1NC(=O)c1ccccc1	Calb FLC 81
C[C@@H]1CN([C@@H](C)CO)C(=O)CCCn2nncc2CO[C@@H]1CN(C)C(=O)Cc1ccccc1	none (no result: IDE cell inh, Calb FLC, TPT1 inhibitor, IDE act)
CC(=O)Nc1cccc(C(=O)N/N=C/c2cccnc2)c1	none
Cc1ccc(N=Nc2c(O)ccc3n[nH]nc23)cc1	IDE act 55 (no result: IDE cell inh, TPT1 inhibitor)
Cc1ccc2nc(N3C(=O)C(O)=C(C(=O)c4ccco4)C3c3ccc(O)cc3)sc2c1 (configuration not stated)	none
N#Cc1ccc(-c2ccc(F)cc2)nc1SCC(=O)Nc1sc2c(c1C#N)CCC2	TPT1 inhibitor 26
Cc1cc2nc(NC(=O)C3(C)CCN3C(=O)C(C)C)[nH]c2cc1C (configuration not stated)	none (no result: IDE cell inh, Calb FLC, TPT1 inhibitor, IDE act)
Nc1ccc(-c2c3ccc(=O)cc-3oc3cc(O)ccc23)cc1C(=O)O	IDE cell inh 17, IDE act 47
O=C(NNC(=O)c1cc2ccccc2cc1O)Nc1ccccc1F	Calb FLC 87
Cc1ccc(CNc2ccc(CNc3ncn[nH]3)cc2)cc1	none
O=C1c2ccccc2NC(c2ccc(-c3ccccc3F)o2)N1O (configuration not stated)	none (no result: Calb FLC, TPT1 inhibitor)
CC[C@]12c3[nH]c4ccc(Cl)cc4c3CCN1C(=O)[C@@H](CC(=O)NC(C)(C)C)C[C@@H]2C(=O)N1CCN(C(=O)c2ccco2)CC1	none (no result: IDE cell inh, Calb FLC, TPT1 inhibitor)
CC(=O)N1CCN(c2ccc(NC(=O)c3ccc(C(C)(C)C)cc3)cc2)CC1	Calb FLC 109
O=C(C1CCCN(S(=O)(=O)c2ccccc2[N+](=O)[O-])C1)N1CCN(c2ccccc2)CC1 (configuration not stated)	IDE cell inh 18
O=C(COc1ccc(F)cc1Cl)NC1CCCCCC1	none (no result: Calb FLC, TPT1 inhibitor)
COc1ccc(C(=O)CC(C(=O)O)c2ccc3c(c2)OCO3)cc1OC (configuration not stated)	none (no result: IDE cell inh, Calb FLC, TPT1 inhibitor, IDE act)
COC(=O)N(C)C[C@@H]1OCc2cnnn2CCCC(=O)N([C@@H](C)CO)C[C@H]1C	none (no result: IDE cell inh, Calb FLC, TPT1 inhibitor, IDE act)
O=c1[nH]n2c(C(F)(F)F)cc(C3CC3)nc2c1N=Nc1ccccc1	Calb FLC 88
Cc1no[n+]([O-])c1COc1ccc(/C=N/n2nnnc2N)cc1	none
COc1cc(/C=N/Nc2ccc(F)cc2F)cc(OC)c1OC	Calb FLC 126
CN1CCN(C(=O)CCN2C(=O)/C(=C\c3ccc(F)cc3)SC2=S)CC1	none (no result: Calb FLC, TPT1 inhibitor)
COc1ccc(S(=O)(=O)N2CCOC2CNC(=O)C(=O)NCc2ccc3c(c2)OCO3)cc1C (configuration not stated)	none (no result: IDE cell inh, Calb FLC, TPT1 inhibitor, IDE act)
O=C(O)c1ccc2c(c1)[C@@H]1C=CC[C@@H]1[C@H](c1ccccn1)N2	Rin1 Abl inh 21, Calb FLC 110
C=CCn1c(=NC(=O)c2cc(-c3cccs3)nc3ccccc23)sc2cc(S(N)(=O)=O)ccc21	none
C/C(=N\Nc1ccc(F)cc1F)c1ccc(N2CCOCC2)cc1	Calb FLC 104
OCCCc1nc2n(n1)C(c1cccs1)C=C(c1ccc(Br)cc1)N2 (configuration not stated)	IDE cell inh 135 (no result: Rpn11 block, Rin1 Abl inh, IDE act)
CCCNC(=O)c1ccc2c(=O)c(O)c(-c3ccc(Cl)c([N+](=O)[O-])c3)[nH]c2c1	Calb FLC 114.3
Clc1ccc(-c2c[n+](Cc3ccc(Br)cc3)c3n2CCCCC3)cc1	Calb FLC 106
O=C(NNC(=O)c1cc2ccccc2cc1O)c1cccs1	Calb FLC 91
O=[N+]([O-])/C=C/c1cn(Cc2ccccc2)c2ccccc12	none
Cc1ccc(-n2nnnc2C(Cl)c2nnnn2-c2ccc(C)cc2)cc1	Calb FLC 96 (no result: IDE cell inh, TPT1 inhibitor)
O=C(C[C@H]1C(=O)N(c2ccccc2)C[C@@H]1Cc1ccccc1)Nc1ccccc1	none (no result: IDE cell inh, Calb FLC, TPT1 inhibitor, IDE act)
CC1CCN(S(=O)(=O)c2ccc(NC(=O)C3CCCCC3C(=O)O)cc2)CC1 (configuration not stated)	none (no result: IDE cell inh, Calb FLC, TPT1 inhibitor)
CC(C)[C@H](NC(=O)c1ccccc1)C(=O)OCC(=O)c1ccc(S(=O)(=O)N2CCCCC2)cc1	none
CCCCCCCCCn1c2c(c(=N)c3c1CCC3)CCCC2	Calb FLC 105 (no result: IDE cell inh, TPT1 inhibitor, IDE act)
c1ccc(-c2ccccc2OCCCN2CCCCCC2)cc1	Calb FLC 90
CCOC(=O)Cc1csc(NC(=O)CSc2nnc(-c3ccncc3)o2)n1	Calb FLC 106 (no result: IDE act)
Cn1nnnc1Sc1ncnc2scc(-c3ccc(F)cc3)c12	Rpn11 block 49.0
CCOC(=O)CC1C(=O)NCCN1c1nc2ccc(C)cn2c(=O)c1/C=C1\SC(=S)N(C(C)CC)C1=O (configuration not stated)	IDE cell inh 43, TPT1 inhibitor 137 (no result: Rpn11 block, Rin1 Abl inh, IDE act)
